Among all 310,000 compounds or so, about 2,600 (0.84%) were called active.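 The calls were made as follows: active = fluorescence ratio B-score at or below minus 3 SD of library scores, with starting-brightness B-score within 2 SD (cut at about -4.2 in these data); inactive = the rest.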 This excerpt belongs to a sample that is enriched for actives.

Sequence of Inward rectifier potassium channel 2 (Mus musculus) (P35561 whole entry, looked up): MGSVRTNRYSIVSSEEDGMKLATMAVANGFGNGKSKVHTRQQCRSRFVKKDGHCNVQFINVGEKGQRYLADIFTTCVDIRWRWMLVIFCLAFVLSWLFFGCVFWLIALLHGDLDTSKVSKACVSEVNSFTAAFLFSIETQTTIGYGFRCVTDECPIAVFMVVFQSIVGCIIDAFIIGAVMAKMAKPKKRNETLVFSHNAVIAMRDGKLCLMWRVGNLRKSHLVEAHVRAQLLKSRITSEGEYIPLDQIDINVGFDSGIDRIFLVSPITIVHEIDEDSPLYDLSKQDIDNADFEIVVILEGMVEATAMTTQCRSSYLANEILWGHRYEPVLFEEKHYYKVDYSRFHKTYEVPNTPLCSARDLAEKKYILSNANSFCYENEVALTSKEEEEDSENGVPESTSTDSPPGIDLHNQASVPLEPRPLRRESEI

The experiment has as its target Inward rectifier potassium channel 2 (Mus musculus) (UniProt P35561). Put plainly: inhibitors of mouse Kir2.1 inward-rectifier potassium channel (AID 1672).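 Also: channel flux triggered by added potassium and thallium sulfate stimulus; B-score of peak minus minimum fluorescence over baseline after thallium stimulus; more negative B-score means stronger Kir2.1 block with less thallium influx.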 The following applies: HEK293-Kir2.1, FluxOR thallium flux fluorescence; at 10 µM; active compounds read low.
Take `O=C(N/N=C/c1cc(Br)c(O)c([N+](=O)[O-])c1)C(O)(c1ccccc1)c1ccccc1`: the B-score is 1.06 (inactive).

`Cn1c(CO)cnc1SCc1ccccc1`: the B-score is 0.48 (inactive).

In the case of `COc1ccc(/C=C/CN2CCCC(C(=O)c3cc(F)ccc3F)C2)cc1` (stereo not drawn), the B-score is -4.21 (active).

`COc1ccc2c(c1)C=CC1(O2)N(CCO)c2ccccc2C1(C)C` (stereo not drawn): the B-score is -6.82 (active).

Regarding `O=C(COc1coc(CN2CCN(c3ccccc3)CC2)cc1=O)N1CCc2ccccc21`, the B-score is 0.28 (inactive).

In the case of `CCOC(=O)c1c(C)[nH]c(C(=O)OCC(=O)N2CCCC2=O)c1C`, the B-score is -0.25 (inactive).

For the compound `CN(c1ccccc1)S(=O)(=O)c1ccc(NC(=O)COc2ccccc2)cc1`, the B-score was -1 (inactive).

Consider `COCCNC(=S)N(Cc1cccnc1)Cc1ccc(OC)c(OC)c1`, for which the B-score was -0.71 (inactive).

Take `Cc1ccc(C)c(-c2nnc(NC(=O)CS(=O)(=O)c3ccccc3)o2)c1`: the B-score was 1.4 (inactive).

On to `Cc1cc(NC(=O)C(C)SCC(=O)Nc2ccccc2N2CCCCC2)no1` (stereo not drawn), for which the B-score was -4.17 (inactive).

Consider `Nc1ccccc1Sc1ccc(C(F)(F)F)cc1[N+](=O)[O-]`, for which the B-score was -2.03 (inactive).

As for `Cc1cc(C)cc(NC(=O)CSc2ccccc2)c1`, the B-score is 0.12 (inactive).

For the compound `CCC(=O)OCc1c(C(F)(F)F)nn(C)c1Oc1cccc(C(F)(F)F)c1`, the B-score is -6.22 (active).

With `Cc1ccc(S(=O)(=O)NCCC(=O)NNC(=O)C2COc3ccccc3O2)cc1` (stereo not drawn), the B-score is -0.97 (inactive).

On to `CCCCOc1ccc(CSC(=N)N)cc1[N+](=O)[O-]`, for which the B-score is -5.22 (active).

`CCN1CCN(c2ccc(S(=O)(=O)N3CCCCC3)cc2NC(=O)c2cccc(NC(C)=O)c2)CC1`: the B-score is 0.95 (inactive).

In the case of `CC(C)(C)NCCCOc1ccc(Cl)cc1C(C)(C)C`, the B-score was -3 (inactive).

Turning to `COc1ccc(Cl)cc1NC(=O)CN1CCN(C(=O)N2CCOCC2)CC1`, the B-score is -2.11 (inactive).

With `CN(Cc1nc2ccccc2s1)C(=O)c1ccc(F)cc1`, the B-score was 1.03 (inactive).

`O=C(CN1CCOCC1)Nc1cccc([N+](=O)[O-])c1`: the B-score was -1.26 (inactive).

As for `O=C(NCCc1c[nH]c2ccccc12)c1cccc(Br)c1`, the B-score is -0.14 (inactive).

In the case of `CC(C)(c1ccccc1)c1ccc(OCCN)cc1`, the B-score was -6.43 (active).

In the case of `O=C(Nc1ncccc1O)c1ccc(S(=O)(=O)N2CCCC2)cc1`, the B-score was -0.16 (inactive).

As to `COc1ccc(CNC(=O)C2CCCC2)cc1`, the B-score is 1.06 (inactive).

On to `O=C(Nc1ccc(N2CCCCC2)cc1)c1cc(S(=O)(=O)N2CCOCC2)ccc1F`, for which the B-score is 0.53 (inactive).

In the case of `C=CS(=O)c1sc(Cl)c(N2CCOCC2)c1[N+](=O)[O-]` (stereo not drawn), the B-score is -4.54 (active).

Turning to `CC(C)Nc1nnc(SC(C)C(=O)N(C)C2CCCCC2)s1` (stereo not drawn), the B-score was 1.34 (inactive).

For `O=C(CCl)NNc1nc(-c2ccccc2)c2cc(Cl)ccc2n1`, the B-score is 0.44 (inactive).

As to `Cc1ccc(C(=O)C(C)OC(=O)Cc2n[nH]c(=O)c3ccccc23)cc1C` (stereo not drawn), the B-score is -0.94 (inactive).

For the compound `Nc1ccccc1SCc1cc([N+](=O)[O-])cc2c1OCOC2`, the B-score was -4.96 (active).

In the case of `CN(C)CC(O)COc1ccc(C(C)(C)c2ccc(OCC(O)CN(C)C)cc2)cc1` (stereo not drawn), the B-score was -2.29 (inactive).

As to `CN1c2ccc([N+](=O)[O-])cc2C(C)(C)C12C=Cc1cc(C(=O)O)ccc1O2` (stereo not drawn), the B-score was 0.63 (inactive).

`COc1ccc(-c2c(C#Cc3ccccc3)c3ccccc3n2C)cc1`: the B-score is 0.01 (inactive).

As to `Cc1ccc(-n2c(Cc3cccs3)nnc2SCC(=O)OC(C)C)cc1`, the B-score was -2.12 (inactive).

For the compound `Cc1sc2ncnc(N3CCC(C(=O)NNC(=O)c4ccc(F)cc4)CC3)c2c1C`, the B-score was 0.05 (inactive).

Regarding `COc1ccc(CNC(=O)Cc2ccc(-c3ccccc3)cc2)cc1OC`, the B-score was 0.77 (inactive).

For the compound `COC(=O)[C@@]12CCCN1[C@H](c1ccc(-c3ccc(F)cc3)c(OC)c1)[C@H]1C(=O)N(C)C(=O)[C@H]12`, the B-score was -0.2 (inactive).

As to `COc1cc(OC)c2ccc(=O)oc2c1C(CCN1CCN(c2ccccc2)CC1)c1ccc2c(c1)OCO2` (stereo not drawn), the B-score is -0.17 (inactive).

Turning to `N#CCCN(C(=O)COC(=O)C1CCN(c2ccc(C(F)(F)F)cn2)CC1)c1ccc(F)cc1`, the B-score is 0.96 (inactive).

On to `NC(N)=Nc1nc(-c2ccccc2)c2cc(Cl)ccc2n1`, for which the B-score is -10 (active).

On to `CC(=O)OC(C(=O)NC1CCCCC1)c1ccccc1` (stereo not drawn), for which the B-score was -0.67 (inactive).

As for `OC(CNCCc1ccc(Cl)cc1Cl)COc1ccccc1` (stereo not drawn), the B-score was -5.54 (active).

For the compound `O=S(=O)(NCCCc1ccccc1)c1ccc(Br)cc1`, the B-score is -0.26 (inactive).

As for `CN(C(=O)c1cc2c(=O)n3ccccc3nc2s1)C1CCCCC1`, the B-score is -0.51 (inactive).

`COc1cccc(OCCCN2CCCCCC2)c1`: the B-score was 0.91 (inactive).

Turning to `Cc1ccc2nc(SCC(=O)Nc3cccc4ccccc34)nc(=O)n2c1`, the B-score is -0.81 (inactive).

With `CCCNC(=O)c1onc(CSc2ccc(F)cc2)c1C(=O)NC(C)C`, the B-score was -1.25 (inactive).

On to `CCCC(=O)N1CCc2[nH]c3ccccc3c2C1`, for which the B-score was 0.74 (inactive).

In the case of `O=C(CSc1nnc(-c2cccnc2)n1Cc1ccco1)c1ccc(Cl)cc1`, the B-score was -3.48 (inactive).

Take `CCOc1ccccc1OCC(=O)Nc1ccccc1C(=O)NC1CC1`: the B-score is -2.1 (inactive).

Turning to `COc1ccc(C(CCNCc2ccccc2F)c2ccc(F)cc2)cc1` (stereo not drawn), the B-score is -9.19 (active).

With `O=C1Nc2cc(C(=O)N3CCC(N4CCCCC4)CC3)ccc2S/C1=C\c1ccccc1`, the B-score is -5.53 (active).

Consider `CCCOc1ccc(C2c3c(oc4cc(C)c(C)cc4c3=O)C(=O)N2CCCN2CCOCC2)cc1` (stereo not drawn), for which the B-score is 0.6 (inactive).

On to `CCOc1ccc(C(c2c(C)[nH][nH]c2=O)c2c(C)[nH][nH]c2=O)cc1OCC`, for which the B-score is -0.06 (inactive).

Consider `COc1ccccc1-c1nc(SC)n[nH]1`, for which the B-score was 0.18 (inactive).

As for `COc1ccccc1C(=O)Nc1ccccc1C(=O)Nc1ccccc1`, the B-score was 1.53 (inactive).

For `C=CCc1cc(S(=O)(=O)c2ccc(O)c(CC=C)c2)ccc1O`, the B-score was -6.7 (active).

For the compound `CCCCCC(=O)N1CCN(S(=O)(=O)c2ccc3c(c2)OCCCO3)CC1`, the B-score is -1.7 (inactive).

(Values after PubChem BioAssay AID1672 (Johns Hopkins Ion Channel Center, 2009).)
